Results on 40 molecules are retold here after PubChem BioAssay (Tox21).

Results filed as inconclusive are left out. A call without a number means that no potency is given here. Activity calls are given as the source filed them. The call rests on the fitted dose curve; in most records, active means well fitted cell-killing curve with a large enough effect in the repeat runs; inconclusive means weak or mixed curves, or effect the other way; inactive means flat fitted curve, though single readings scatter.
Potency means the concentration at half of the fitted maximal effect.

The test is described as follows: qHTS assay to identify small molecule antagonists of the retinoid acid receptor (RAR) signaling pathway - cell viability counter screen (AID 1159551). Further: nearly all actives have a fitted effect of over 35% in size. The settings on record: C3RL4 cells viability, ATP luminescence (CellTiter-Glo), 6 h; series mostly up to 92.4 µM; activity change, negative = cytotoxicity: at the top concentration. The text has this: U.S. Tox21 Program National Center for Advancing Translational Sciences [NCATS] NIH Chemical Genomics Center [NCGC] U.S. Environmental Protection Agency [EPA] National Institutes of Environmental Health Sciences [NIEHS] National Toxicology Program [NTP] U.S. Food and Drug Administration [FDA] Tox21 Assay Overview: All-trans Retinoic acid (atRA) is the potent natural metabolite of retinol and plays an important role in normal embryonic development and maintenance of cellular phenotype in adult animals. atRA is the activating ligand for the retinoic acid receptors (RARs) which form heterodimers with retinoid X receptors (RXRs) on the retinoic acid response element (RARE). Through activation of the RAR/RXRs nuclear receptors, atRA regulates the transcription of a large number of protein-coding genes and regulatory RNAs. Intracellular levels of atRA are controlled by the retinol signaling pathway (RSP) that regulates the biosynthesis and catabolism of atRA to maintain physiological levels. Chemicals that interfere with the RSP can cause abnormal intracellular levels of atRA and therefore are potential developmental toxicants. To assess compounds for the potential adverse effect on embryonic development through interfering with retinol signaling, a cell-based RARE luciferase reporter gene assay was used. C3RL4 cell line (OARSA/CFSAN/FDA, Laurel, MD) was used to screen Tox21 10K compound library for identifying inhibitors of the RSP. Also cytotoxicity was assessed by determining the viability of cells based on the quantitation of ATP.
Tox21 Assay Protocol Summary: C3RL4 cells were seeded at 1,000/well in 4 uL of assay medium into white solid 1,536-well tissue culture plates (Greiner Bio-One North America Inc. Monroe, NC) using a Multidrop Combi (Thermo Scientific, Waltham, MA) dispenser. After incubation at 37 C and 5% CO2 for an overnight, 23 nL of compounds dissolved in DMSO, positive control or DMSO only were transferred by a Pintool station (Kalypsys, San Diego, CA). One ul of 1 uM (final concentration) of Retinol was added right after the compound addition by using a Flying Reagent Dispenser (FRD) (Aurora Discovery, San Diego, CA). After 6 hr incubation at 37 C and 5% CO2, 5 uL of CellTiter-Glo reagent (Promega Corporation, Madison, WI) was added to each assay plate using an FRD. Luminescence was quantified on a ViewLux plate reader (PerkinElmer, Waltham, MA) after 30 min incubation at room temperature.
For orientation: In qHTS, concentration-response curves come from the screen itself.
Turning to `Oc1cc(Cl)ccc1Oc1ccc(Cl)cc1Cl`, the Potency is 31.4 µM (active).
With `Cc1cc(C)cc(C)c1`, the Potency entry is “inactive”.
Turning to `CC(C)(OOC(C)(C)c1ccccc1)c1ccccc1`, the “activity change, negative = cytotoxicity” value was -9.44% (inactive).
Regarding `CCCCNC(=O)n1c(NC(=O)OC)nc2ccccc21`, the Potency result is “inactive”.
As to `c1ccc(NNc2ccccc2)cc1`, the “activity change, negative = cytotoxicity” value was -0.654% (inactive).
Consider `S=C1NCCN1`, for which the Potency entry was “inactive”.
Still for that read-out and setting: then `CNC(=O)Oc1cccc2c1OC(C)(C)O2`, with “inactive”; and `Nc1ccncc1`, with “inactive”.
The same measure, in the same setting: then `CCCCCCOC(=O)c1ccccc1C(=O)OCCCCCC`, with “inactive”; and `Cc1cc(Cl)ccc1OCCCC(=O)O`, with “inactive”.
Consider `CC(C)N(C(=O)SCC(Cl)=C(Cl)Cl)C(C)C`, for which the “activity change, negative = cytotoxicity” value was -5.79% (inactive).
Still for that read-out and setting: to `CCCCCc1cc(O)cc(O)c1` belongs -2.34% (inactive).
On to `c1ccc(N=Nc2ccccc2)cc1`, for which the Potency result is “inactive”.
Turning to `CCCCCCCCCCCOC(=O)c1ccccc1C(=O)OCCCCCCCCCCC`, the Potency entry is “inactive”.
On the same count and under the same terms, then `CCC(C)c1cc([N+](=O)[O-])cc([N+](=O)[O-])c1O` (stereo not given), with “inactive”; and `C1=Cc2cccc3cccc1c23`, with “inactive”.
Same read-out and setting: to `c1ccc(-c2cccc(-c3ccccc3)c2)cc1` belongs “inactive”; to `O=[N+]([O-])c1ccc(O)c([N+](=O)[O-])c1`, “inactive”.
On the same count and under the same terms, then `c1nc[nH]n1`, with “inactive”; and `Oc1cc(Cl)ccc1Cl`, with “inactive”; and `Clc1nc(Cl)nc(Cl)n1`, with “inactive”.
Turning to `Nn1cnnc1`, the Potency entry was “inactive”.
In the case of `COC(=O)c1sccc1S(=O)(=O)NC(=O)Nc1nc(C)nc(OC)n1`, the Potency result is “inactive”.
For the molecule `CCC(=O)O[C@H]1CC[C@H]2[C@@H]3CCC4=CC(=O)CC[C@]4(C)[C@H]3CC[C@]12C`, the “activity change, negative = cytotoxicity” value is -2.51% [at 42.5 µM] (inactive).
The same measure, in the same setting: to `C[C@]12CCC(=O)C[C@@H]1CC[C@@H]1[C@@H]2CC[C@]2(C)[C@@H](O)CC[C@@H]12` belongs 1.84% [at 42.5 µM] (inactive).
Still for that read-out and setting: then `Nc1ccc(Cl)cc1N`, with 8.68% (inactive).
Regarding `O=C(O)C(F)(F)C(F)(F)C(F)(F)C(F)(F)C(F)(F)C(F)(F)C(F)(F)F`, the Potency result is “inactive”.
Same read-out and setting: to `CN(C)c1ccc(C(=O)c2ccc(N(C)C)cc2)cc1` belongs “inactive”.
On the same count and under the same terms, then `Cc1cccc(N)c1N`, with “inactive”; and `COc1ccc(C(CN(C)C)C2(O)CCCCC2)cc1` (stereo not given), with “inactive”; and `CCCCN(CC)c1c([N+](=O)[O-])cc(C(F)(F)F)cc1[N+](=O)[O-]`, with “inactive”.
The same measure, in the same setting: then `c1ccc(P(c2ccccc2)c2ccccc2)cc1`, with “inactive”; and `O=S(=O)(Oc1ccc(Cl)cc1)c1ccc(Cl)cc1`, with “inactive”.
Take `Cc1ccccc1[N+](=O)[O-]`: the Potency result was “inactive”.
Regarding `Cc1ccc(OP(=O)(Oc2ccc(C)cc2)Oc2ccc(C)cc2)cc1`, the “activity change, negative = cytotoxicity” value was 2.14% (inactive).
Take `CC(C)c1ccc(CO)cc1`: the Potency result is “inactive”.
For the molecule `Brc1ccc(Oc2cc(Br)c(Br)cc2Br)c(Br)c1`, the Potency entry was “inactive”.
Still for that read-out and setting: to `CC(C)(C)c1ccccc1O` belongs “inactive”.
Still for that read-out and setting: to `CC(C)(c1cc(Cl)c(O)c(Cl)c1)c1cc(Cl)c(O)c(Cl)c1` belongs “inactive”.
Consider `COP(=O)(OC)OC`, for which the Potency entry is “inactive”.
